Laboratory results: the supplement of paper PMC8728848
Shown is part of a subset that was picked to be rich in the strongest signals.

Tests used:
Assay in all cases: glycan array binding signal (z-score within array); higher = stronger binding
Conditions in all cases: glycan notation: IUPAC condensed, linker removed
[1] = molecular target: Fuc(a1-2)Gal(b1-3)GlcNAc(b1-2)Man(a1-3)[Fuc(a1-2)Gal(b1-3)GlcNAc(b1-2)Man(a1-6)]Man(b1-4)GlcNAc(b1-4)GlcNAc
Procedure, shortened: (§1)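 The binding signal is a Z-score computed within each array. Data were drawn from 3228 arrays in the Consortium for Functional Glycomics database, restricted to those with a known protein sequence. Scores were averaged over arrays of the same protein sequence at different concentrations or buffers, and over linkers, and negative values can be taken as non-binding.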

[2] = molecular target: Fuc(a1-2)Gal(b1-3)GlcNAc(b1-3)Gal(b1-4)Glc
Procedure, shortened: as §1

[3] = molecular target: Fuc(a1-2)Gal(b1-4)GlcNAc(b1-2)Man(a1-3)[Fuc(a1-2)Gal(b1-4)GlcNAc(b1-2)Man(a1-6)]Man(b1-4)GlcNAc(b1-4)[Fuc(a1-6)]GlcNAc
Procedure, shortened: as §1

[4] = molecular target: Fuc(a1-2)Gal(b1-4)GlcNAc(b1-3)[Fuc(a1-2)Gal(b1-4)GlcNAc(b1-6)]GalNAc
Procedure, shortened: as §1

[5] = molecular target: Fuc(a1-2)[Gal(a1-3)]Gal(b1-4)GlcNAc
Procedure, shortened: as §1

[6] = molecular target: Fuc(a1-2)[Gal(a1-3)]Gal(b1-4)GlcNAc(b1-6)GalNAc
Procedure, shortened: as §1

[7] = molecular target: Fuc(a1-2)[GalNAc(a1-3)]Gal(b1-3)GlcNAc(b1-3)GalNAc
Procedure, shortened: as §1

[8] = molecular target: Fuc(a1-2)[GalNAc(a1-3)]Gal(b1-4)GlcNAc(b1-3)GalNAc
Procedure, shortened: as §1

[9] = molecular target: Fuc(a1-3)[Gal(b1-4)]GlcNAc(b1-3)Gal(b1-4)[Fuc(a1-3)]GlcNAc(b1-3)Gal(b1-4)[Fuc(a1-3)]GlcNAc
Procedure, shortened: as §1

[10] = molecular target: Fuc(a1-3)[Gal(b1-4)]GlcNAc(b1-6)GalNAc
Procedure, shortened: as §1

[11] = molecular target: Fuc(a1-3)[Gal(b1-4)]GlcNAc(b1-6)[Gal(b1-3)GlcNAc(b1-3)]Gal(b1-4)Glc
Procedure, shortened: as §1

Fuc(a1-4)GlcNAc = molecular target: Fuc(a1-4)GlcNAc
Procedure, shortened: as §1

[12] = molecular target: Gal(a1-3)Gal(b1-3)GlcNAc(b1-2)Man
Procedure, shortened: as §1

[13] = molecular target: Gal(a1-3)Gal(b1-4)GlcNAc(b1-6)GalNAc
Procedure, shortened: as §1

[14] = molecular target: Gal(b1-3)GalNAc(b1-4)Gal(b1-4)Glc
Procedure, shortened: as §1

[15] = molecular target: Gal(b1-3)GlcNAc(b1-3)Gal(b1-4)GlcNAc
Procedure, shortened: as §1

[16] = molecular target: Gal(b1-3)GlcNAc(b1-3)Gal(b1-4)GlcNAc(b1-6)[Gal(b1-3)GlcNAc(b1-3)]Gal(b1-4)Glc
Procedure, shortened: as §1

[17] = molecular target: Gal(b1-3)GlcNAc(b1-6)[Gal(b1-3)]GalNAc
Procedure, shortened: as §1

[18] = molecular target: Gal(b1-3)[Fuc(a1-4)]GlcNAc(b1-2)Man(a1-3)[Gal(b1-3)[Fuc(a1-4)]GlcNAc(b1-2)Man(a1-6)]Man(b1-4)GlcNAc(b1-4)[Fuc(a1-6)]GlcNAc
Procedure, shortened: as §1

[19] = molecular target: Gal(b1-3)[Fuc(a1-4)]GlcNAc(b1-3)Gal(b1-4)[Fuc(a1-3)]GlcNAc
Procedure, shortened: as §1

[20] = molecular target: Gal(b1-3)[Fuc(a1-4)]GlcNAc(b1-6)GalNAc
Procedure, shortened: as §1

[21] = molecular target: Gal(b1-4)GlcNAc(b1-2)Man(a1-3)[Gal(b1-4)GlcNAc(b1-2)Man(a1-6)]Man(b1-4)GlcNAc(b1-4)[Fuc(a1-6)]GlcNAc
Procedure, shortened: as §1

[22] = molecular target: Gal(b1-4)GlcNAc(b1-2)[Gal(b1-4)GlcNAc(b1-4)]Man(a1-3)[GlcNAc(b1-4)][Gal(b1-4)GlcNAc(b1-2)[Gal(b1-4)GlcNAc(b1-6)]Man(a1-6)]Man(b1-4)GlcNAc(b1-4)GlcNAc
Procedure, shortened: as §1

[23] = molecular target: Gal(b1-4)GlcNAc(b1-3)Gal(b1-4)GlcNAc(b1-3)Gal(b1-4)GlcNAc(b1-2)Man(a1-3)[Gal(b1-4)GlcNAc(b1-3)Gal(b1-4)GlcNAc(b1-3)Gal(b1-4)GlcNAc(b1-2)Man(a1-6)]Man(b1-4)GlcNAc(b1-4)[Fuc(a1-6)]GlcNAc
Procedure, shortened: as §1

[24] = molecular target: Gal(b1-4)GlcNAc(b1-3)Gal(b1-4)GlcNAc(b1-3)[Gal(b1-4)GlcNAc(b1-3)Gal(b1-4)GlcNAc(b1-6)]GalNAc
Procedure, shortened: as §1

[25] = molecular target: Gal(b1-4)GlcNAc(b1-3)Gal(b1-4)GlcNAc(b1-6)[Gal(b1-3)]GalNAc
Procedure, shortened: as §1

Gal3S(b1-3)GalNAc = molecular target: Gal3S(b1-3)GalNAc
Procedure, shortened: as §1

Gal3S6S(b1-4)GlcNAc6S = molecular target: Gal3S6S(b1-4)GlcNAc6S
Procedure, shortened: as §1

Gal6S(b1-3)GlcNAc = molecular target: Gal6S(b1-3)GlcNAc
Procedure, shortened: as §1

Gal6S(b1-4)Glc = molecular target: Gal6S(b1-4)Glc
Procedure, shortened: as §1

[26] = molecular target: GalNAc(b1-3)Gal(a1-4)Gal(b1-4)GlcNAc(b1-3)Gal(b1-4)Glc
Procedure, shortened: as §1

GalNAc(b1-4)GlcNAc = molecular target: GalNAc(b1-4)GlcNAc
Procedure, shortened: as §1

GalNAc4S6S(b1-4)GlcNAc = molecular target: GalNAc4S6S(b1-4)GlcNAc
Procedure, shortened: as §1

[27] = molecular target: GlcNAc(a1-4)Gal(b1-4)GlcNAc(b1-3)Gal(b1-4)[Fuc(a1-3)]GlcNAc(b1-3)Gal(b1-4)[Fuc(a1-3)]GlcNAc
Procedure, shortened: as §1

[28] = molecular target: GlcNAc(b1-3)Gal(b1-4)GlcNAc(b1-6)[Gal(b1-3)]GalNAc
Procedure, shortened: as §1

GlcNAc(b1-6)GalNAc = molecular target: GlcNAc(b1-6)GalNAc
Procedure, shortened: as §1

Kdn(a2-6)Gal(b1-4)GlcNAc = molecular target: Kdn(a2-6)Gal(b1-4)GlcNAc
Procedure, shortened: as §1

[29] = molecular target: Man(a1-2)Man(a1-2)Man(a1-6)[Man(a1-3)]Man
Procedure, shortened: as §1

[30] = molecular target: Man(a1-3)[Man(a1-6)]Man(b1-4)GlcNAc(b1-4)[Fuc(a1-6)]GlcNAc
Procedure, shortened: as §1

[31] = molecular target: Neu5Ac(a2-3)Gal(b1-3)GalNAc(b1-4)[Neu5Ac(a2-3)]Gal(b1-4)Glc
Procedure, shortened: as §1

[32] = molecular target: Neu5Ac(a2-3)Gal(b1-3)]Neu5Ac(a2-3)Gal(b1-4)]GlcNAc
Procedure, shortened: as §1

[33] = molecular target: Neu5Ac(a2-3)Gal(b1-4)GlcNAc(b1-2)Man(a1-3)[Neu5Ac(a2-3)Gal(b1-4)GlcNAc(b1-2)Man(a1-6)]Man(b1-4)GlcNAc(b1-4)GlcNAc
Procedure, shortened: as §1

[34] = molecular target: Neu5Ac(a2-3)Gal(b1-4)GlcNAc(b1-3)Gal(b1-4)GlcNAc(b1-6)[Gal(b1-3)]GalNAc
Procedure, shortened: as §1

[35] = molecular target: Neu5Ac(a2-3)Gal(b1-4)GlcNAc(b1-3)Gal(b1-4)[Fuc(a1-3)]GlcNAc
Procedure, shortened: as §1

[36] = molecular target: Neu5Ac(a2-3)Gal(b1-4)GlcNAc(b1-6)[Gal(b1-3)]GalNAc
Procedure, shortened: as §1

[37] = molecular target: Neu5Ac(a2-3)Gal(b1-4)[Fuc(a1-3)]GlcNAc(b1-3)GalNAc
Procedure, shortened: as §1

Neu5Ac(a2-3)GalNAc = molecular target: Neu5Ac(a2-3)GalNAc
Procedure, shortened: as §1

[38] = molecular target: Neu5Ac(a2-6)Gal(b1-4)GlcNAc(b1-2)Man(a1-6)[GlcNAc(b1-2)Man(a1-3)]Man(b1-4)GlcNAc(b1-4)GlcNAc
Procedure, shortened: as §1

[39] = molecular target: Neu5Ac(a2-6)Gal(b1-4)GlcNAc(b1-2)[Neu5Ac(a2-6)Gal(b1-4)GlcNAc(b1-4)]Man(a1-3)[GlcNAc(b1-4)][Neu5Ac(a2-6)Gal(b1-4)GlcNAc(b1-4)Man(a1-6)]Man(b1-4)GlcNAc(b1-4)GlcNAc
Procedure, shortened: as §1

[40] = molecular target: Neu5Ac(a2-6)Gal(b1-4)GlcNAc(b1-3)Gal(b1-4)GlcNAc(b1-6)[Gal(b1-3)]GalNAc
Procedure, shortened: as §1

[41] = molecular target: Neu5Ac(a2-6)Gal(b1-4)GlcNAc(b1-3)[Neu5Ac(a2-6)Gal(b1-4)GlcNAc(b1-6)]GalNAc
Procedure, shortened: as §1

[42] = molecular target: Neu5Ac(a2-6)Gal(b1-4)GlcNAc(b1-6)[Gal(b1-3)]GalNAc
Procedure, shortened: as §1

[43] = molecular target: Neu5Ac(a2-8)Neu5Ac(a2-3)Gal(b1-3)GalNAc(b1-4)[Neu5Ac(a2-3)]Gal(b1-4)Glc
Procedure, shortened: as §1

B1: Aap arpt (Staphylococcus epidermidis) (protein)
chain: NNEAPQMSSTLQAEEGSNAEAPQSEPTKAEEGGNAEAAQSEPTKAEEGGNAEAPQSEPTKAEEGGNAEAAQSEPTKTEEGSNVKAAQSEPTKAEEGSNAEAPQSEPTKTEEGSNAKAAQSEPTKAEEGGNAEAAQSEPTKTEEGSNAEAPQSEPTKAEEGGYAEAPQSEPTKTEEGGNAEAPNVPTIKA
[1]
  glycan array binding signal (z-score): 1.6
[2]
  glycan array binding signal (z-score): 0.811
[3]
  glycan array binding signal (z-score): -0.547
[4]
  glycan array binding signal (z-score): -1.34
[5]
  glycan array binding signal (z-score): 0.036
[6]
  glycan array binding signal (z-score): -0.475
[7]
  glycan array binding signal (z-score): -0.103
[8]
  glycan array binding signal (z-score): -0.617
[9]
  glycan array binding signal (z-score): 0.278
[10]
  glycan array binding signal (z-score): 0.096
[11]
  glycan array binding signal (z-score): -0.249
Fuc(a1-4)GlcNAc
  glycan array binding signal (z-score): 0.688
[12]
  glycan array binding signal (z-score): -0.261
[13]
  glycan array binding signal (z-score): 3.25
[14]
  glycan array binding signal (z-score): 0.305
[15]
  glycan array binding signal (z-score): -1.2
[16]
  glycan array binding signal (z-score): 0.709
[17]
  glycan array binding signal (z-score): 0.662
[18]
  glycan array binding signal (z-score): 2.23
[19]
  glycan array binding signal (z-score): -1.72
[20]
  glycan array binding signal (z-score): -0.35
[21]
  glycan array binding signal (z-score): 0.746
[22]
  glycan array binding signal (z-score): -1.6
[23]
  glycan array binding signal (z-score): 2.73
[24]
  glycan array binding signal (z-score): 2.68
[25]
  glycan array binding signal (z-score): 2.97
Gal3S(b1-3)GalNAc
  glycan array binding signal (z-score): 0.361
Gal3S6S(b1-4)GlcNAc6S
  glycan array binding signal (z-score): 1.02
Gal6S(b1-3)GlcNAc
  glycan array binding signal (z-score): -1.93
Gal6S(b1-4)Glc
  glycan array binding signal (z-score): -0.15
[26]
  glycan array binding signal (z-score): -0.809
GalNAc(b1-4)GlcNAc
  glycan array binding signal (z-score): -0.143
GalNAc4S6S(b1-4)GlcNAc
  glycan array binding signal (z-score): 1.06
[27]
  glycan array binding signal (z-score): 2.41
[28]
  glycan array binding signal (z-score): -0.695
GlcNAc(b1-6)GalNAc
  glycan array binding signal (z-score): 3.2
Kdn(a2-6)Gal(b1-4)GlcNAc
  glycan array binding signal (z-score): 2.33
[29]
  glycan array binding signal (z-score): -0.012
[30]
  glycan array binding signal (z-score): 1.13
[31]
  glycan array binding signal (z-score): -1.39
[32]
  glycan array binding signal (z-score): 2.21
[33]
  glycan array binding signal (z-score): 3
[34]
  glycan array binding signal (z-score): -0.491
[35]
  glycan array binding signal (z-score): -0.571
[36]
  glycan array binding signal (z-score): 0.944
[37]
  glycan array binding signal (z-score): 0.511
Neu5Ac(a2-3)GalNAc
  glycan array binding signal (z-score): -0.745
[38]
  glycan array binding signal (z-score): 2.64
[39]
  glycan array binding signal (z-score): -0.548
[40]
  glycan array binding signal (z-score): 0.045
[41]
  glycan array binding signal (z-score): -1.09
[42]
  glycan array binding signal (z-score): 0.173
[43]
  glycan array binding signal (z-score): -1.08
